Sampled rows, rich in hits. Any-hit rate of the full collection: about 19%.
HT1080 IDH1KD tx: toxicity to HT-1080 IDH1 knockdown cells (counter line). HT-1080 IDH1 knockdown viability, ATP luminescence, 48 h. Potency, µM (doses to about 46.1 µM), for inactives: at the top dose activity, negative = toxicity, usual class: cytotoxic. 2% of 360,000 active. AID 686971;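 also: potency is read from the fitted curve at half-maximal effect; 0% = DMSO wells and -100% = cell-free medium wells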
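IDH1KD HT-1080 cells, 750/well, RPMI + 5% FBS; compound pinned after 2 h settling; 48 h, 37 °C; CellTiter-Glo luminescence; % activity normalised to DMSO and no-cell wells; curves fitted, classed by r2 and efficacy.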
TDP1 cell noCPT: qHTS for Inhibitors of human tyrosyl-DNA phosphodiesterase 1 (TDP1): qHTS in cells in absence of CPT; 15% of 420,000 active; Potency, µM (series often up to 46.2 µM), without a hit: top-dose activity change, negative = growth inhibition, actives largely listed as inhibitors; DT40 Tdp1-/- hTDP1 cells, no CPT, ATP luminescence, 48 h; also: potency is read from the fitted curve at half-maximal effect; nearly all actives have a fitted effect of over 55% in size
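No-CPT arm: Tdp1-/-;hTDP1 DT40 cells (400/well) plus compounds, incubated ≥48 hr at 37 °C. Readout CellTiter-Glo luminescence.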
HT1080NT lethal: kills 2HG-producing HT-1080-NT fibrosarcoma cells. HT-1080-NT fibrosarcoma viability, CellTiter-Glo ATP luminescence, 48 h. Potency, µM (highest dose often 46.1 µM), inactives show top-dose activity, negative = less viability, actives largely listed as cytotoxic. 1.6% of 360,000 active. AID 686970;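 also: NT is the 2HG producing partner of a matched IDH1 knockdown line; potency is read from the fitted curve at half-maximal effect; 0% = DMSO-treated cells and -100% = media-only wells without cells; nearly all actives have a fitted effect of over 55% in size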
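750 cells/well, RPMI + 5% FBS; 2 h settle, compound pin-transfer, 48 h at 37 degrees C. CellTiter-Glo 10 min RT, luminescence. Normalized to DMSO and media-only wells.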
IL-1B inflam inh: inflammasome signaling inhibition, IL-1 beta readout | THP-1 LPS/ATP IL-1B secretion, AlphaLISA, 16 h; hits give low values | activity change, % at 57.5 µM | 4.7% of 360,000 active | AID 743279; in the data active = activity change below about -50%; inconclusive = mostly about -30% to -49%
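Secreted IL-1B measured by AlphaLISA bead assay after 16 h compound exposure of THP-1 cells; compounds (final up to 57.5 uM) added 1 h before LPS (250 ng/mL) and ATP (1.25 mM) stimulation; lower signal means less secretion.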
DT40 TDP1 CPT: DT40-hTDP1 cell growth loss with CPT; 12% of 420,000 active; Potency, µM (titrated, usually from 46.2 µM), for the others: top-dose activity change, negative = growth inhibition, actives largely listed as inhibitors; chicken DT40 Tdp1-/-;hTDP1 cells + 20 nM CPT, ATP luminescence, 48 h; also: potency is read from the fitted curve at half-maximal effect; nearly all actives have a fitted effect of over 55% in size
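Chicken DT40 Tdp1-/- cells stably complemented with human TDP1 were seeded at 400 cells/well in medium containing 20 nM camptothecin, exposed to pin-transferred compounds, and grown at 37 °C for at least 48 hr. Viability was read as ATP luminescence.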
* = called active by the depositor; ? = inconclusive; . = no result given; [ ] = another dose, or the depositor's remark. Unless noted, calls follow the shape of the dose curve; as a rule, active = well fitted curve in the direction sought with a large enough effect; inconclusive = small, poorly fitted or top-dose-only effect, or another doubt; inactive = no such curve, though single readings can be large; an effect the other way counts as inactive or inconclusive. Unless noted, % is scaled to controls: 0 for no effect and ±100 for the full control effect.

SMILES | HT1080 IDH1KD tx | TDP1 cell noCPT | HT1080NT lethal | IL-1B inflam inh | DT40 TDP1 CPT
COc1ccccc1C1c2[nH]c3ccccc3c2C[C@H]2C(=O)N(C3CCN(Cc4ccccc4)CC3)CC(=O)N12 (stereo partly drawn) | ? | 9.2µM* | ? | -26 | ?
Cc1cccc(NC(=O)CSc2nc3n[nH]c(C)c3c(=N)n2-c2cccc(Cl)c2)c1 | . | 15µM* | . | . | 18µM*
CN(CC(=O)Nc1ccc(Cl)c(C(F)(F)F)c1)C(=O)c1ccccc1SCC(=O)N1CCCC1 | -21% | ? | -11% | -12 | 18µM*
CCCCCCCCCC(=O)OCC(CO)OC(=O)CCCCCCCCC (stereo not drawn) | . | 5%[4.12 µM] | . | . | 0%[4.12 µM]
c1ccc(CN2c3ccccc3-c3nc4ccccc4n3C2c2ccccn2)cc1 (stereo not drawn) | 6% | 4% | 6% | 42 | -9%
Cc1cccc(C)c1NC(=O)C1(C)CSCC(=O)N1CCc1ccccc1F (stereo not drawn) | -8% | ? | -14% | -23 | -19%
CCCCCCNC(=O)Nc1ccccc1 | -7% | -1% | -2%[9.24 µM] | -13 | -16%
N#Cc1ccc(-c2nc3ccc(Br)cn3c2Cc2cccc(F)c2)cc1 | ? | ? | -29% | -25 | ?
COc1ccc(NC(=O)c2cccc(S(=O)(=O)NCc3ccco3)c2)c(OC)c1 | -8% | ? | 0% | -3 | -23%
Cc1[nH]n(-c2ccc(Cl)cc2)c(=O)c1/C=N/c1nnc(-c2ccccc2)s1 | -25% | 16µM* | -22% | 26 | ?
COc1cccc(C2C=C(Nc3ccccc3)C(=O)N2c2ccccc2)c1 (stereo not drawn) | -3% | -30% | -2% | -15 | -13%
COc1ccc(N2CCN(S(=O)(=O)CCNC(=O)Cc3ccc(OC)c(OC)c3)CC2)cc1 | . | -23% | . | . | -28%
COc1ccc(-c2nc(-c3ccc(NC(=O)c4ccncc4)cc3)no2)cc1OC | -4% | 7.3µM* | -3% | -4 | 5.2µM*
COc1ccc(-c2cc(C(F)(F)F)nc(SCC(=O)Nc3ccc4c(c3)OCO4)n2)cc1 | 0% | -5% | -3% | 0 | -2%
Cc1onc(C(=O)N2CCC(Cc3ccccc3)CC2)c1[N+](=O)[O-] | 10µM* | ? | 5.8µM* | -5 | ?
CCCCCNC(=O)C1CCC(Cn2c(=O)c3sccc3n(CC(=O)NCc3cccc(OC)c3OC)c2=O)CC1 (stereo not drawn) | . | -5% | . | . | 1%
CCOC(=O)c1sc(NC(=O)c2cccnc2)c(C#N)c1C | -4% | -1% | -1% | -11 | 9%
COC(=O)CSc1ncnc2c1sc1nc(N3CCOCC3)c3c(c12)CCCC3 | 17% | -5% | 16% | 21 | -5%
CCCCc1nc2cc(C(=O)NCc3cc(C)n(C)n3)ccc2o1 | 16% | -9% | 0% | -13 | 4%
O=C(NCc1ccncc1)Nc1ccc(Cc2ccc(NC(=O)NCc3ccncc3)cc2)cc1 | -4% | 10µM* | -2% | ? | ?
COC(=O)[C@]1(Cc2ccccc2)N[C@H](CN(C)C(=O)Nc2ccc(Cl)cc2)[C@@H]2C(=O)N(Cc3ccccc3)C(=O)[C@@H]21 | -1% | ? | -3% | -64* | 21µM*
CCC(CC)C(=O)OCC(=O)Nc1cc(OC)c([N+](=O)[O-])cc1C | -1% | ? | 3% | 14 | -19%
COc1ccc(NC(=O)C2(C)CCN2Cc2cccc(OC)c2F)cc1OC (stereo not drawn) | 4% | 13µM* | 12% | ? | 23µM*
O=C(CCc1nc2ccccc2c(=O)[nH]1)OCc1ccc(Cl)cc1Cl | 12% | -13% | 0% | 4 | -11%
CCOC(=O)Cn1c(S(=O)(=O)Cc2ccccc2Cl)nc(-c2ccccc2)c1-c1ccccc1 | ? | 15µM* | ? | -8 | 16µM*
SMILES | HT1080 IDH1KD tx | TDP1 cell noCPT | HT1080NT lethal | IL-1B inflam inh | DT40 TDP1 CPT
CC(C)OCCCNC1=C(Cl)C(=O)c2ccccc2C1=O | ? | ? | -22% | . | ?
O=[N+]([O-])c1ccc(N2CCN(c3ccccn3)CC2)c(Cl)c1 | -13% | ? | -20% | -59* | 5%
CC(C)(C)n1nnnc1CN1CCN(C(c2ccccc2)c2ccccc2)CC1 | -17% | 18µM* | -18% | -55* | ?
CN(CC(=O)Nc1ccc(Cl)c(C(F)(F)F)c1)C(=O)CCN1C(=O)C2CC=CCC2C1=O (stereo not drawn) | -18% | ? | -2% | 1 | 9.2µM*
COc1ccc(NC(=O)CC2C(=O)N(c3cccc(OC)c3)C(=O)N2Cc2ccco2)cc1 (stereo not drawn) | 12% | -18% | 0% | 7 | -8%
COc1ccc(C)cc1NS(=O)(=O)c1ccc2c3c(cccc13)C(=O)N2 | . | ? | . | . | 4.1µM*
CCN1C(=O)c2ccccc2Sc2ccc(NC(=O)c3ccc(C#N)cc3)cc21 | . | 16µM* | . | . | 21µM*
CCOC(=O)N1CCN(c2ccncc2S(=O)(=O)N2CCCCC2)CC1 | 21% | -13% | 11% | 27 | -24%
CCCCCc1cc(=O)oc2c(C(CCN3CCCCC3)c3cc(OC)c(OC)c(OC)c3)c(OC)cc(OC)c12 (stereo not drawn) | ? | ? | 21µM* | -3 | ?
COCC(=O)OC1CCn2c1nc1c2C(=O)C(C)=C(NC(C)=O)C1=O (stereo not drawn) | 4.6µM* | 2.3µM* | 7.3µM* | -1 | 2.6µM*
Cc1ccc(C2/C=C\CC(NC(=O)OCC3c4ccccc4-c4ccccc43)CC(=O)N2Cc2ccccc2)cc1 (stereo not drawn) | -16% | 16µM* | -9% | ? | ?
COC(=O)c1cc(NC(=O)c2cccc(F)c2)cc(C(=O)OC)c1 | -1% | ? | 1% | -11 | 9%
COc1cccc(S(=O)(=O)N(C)C[C@@H]2Oc3cc(C#CCN(C)C)ccc3S(=O)(=O)N([C@H](C)CO)C[C@@H]2C)c1 | -7% | ? | -1% | -25 | -18%
O=S(=O)(c1ccccc1)N1CCC(c2ccncc2)CC1 | . | 21µM* | . | . | -85%
Cn1cc(C(=O)NCCc2ccc(Cl)cc2)c(=O)c2cc(S(=O)(=O)N3CCOCC3)ccc21 | . | 0% | . | . | -14%
COc1cccc2c(=O)cc(C)n(CC(=O)Nc3ccc(C)c(C)c3)c12 | -28% | 15µM* | ? | -8 | ?
COc1ccc(Cl)cc1NC(=O)NCC1CCN(Cc2cc(C)ccc2C)CC1 | ? | ? | ? | -56* | ?
CCCOc1ccc(C(=O)Nc2cccc(NC(=O)c3cccc(Cl)c3)c2)cc1 | . | -27% | . | . | -24%
CC(C)[C@H](NC(=O)c1ccccc1Cl)C(=O)OCC(=O)N1CCCCC1 | -2% | -17% | -2% | 6 | 14%
Cc1ccc(NS(=O)(=O)c2ccc(C)c(C(=O)NCC(c3ccccc3)N(C)C)c2)cc1 (stereo not drawn) | 0% | ? | -4% | -8 | ?
CCOC(=O)Cc1csc(SCn2nnc3ccccc3c2=O)n1 | 10% | ? | 5% | 27 | -22%

From PubChem
